EP2 mod – modulators of human EP2 prostaglandin E2 receptor; EP2-expressing cells, cAMP HTRF FRET, PGE2 co-stimulation; induction, % at 25 µM; P43116; hit rate 0.83% among 260,000;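 active = compounds whose cAMP rise, as percent of the full-agonist control response, exceeds 60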;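 note: rat C6 glioma line stably carrying human EP2 under a CMV promoter; the protocol text gives 20 µM as final concentration; 100% = response of wells given 1 µM PGE2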
Target sequence (P43116 whole entry, looked up): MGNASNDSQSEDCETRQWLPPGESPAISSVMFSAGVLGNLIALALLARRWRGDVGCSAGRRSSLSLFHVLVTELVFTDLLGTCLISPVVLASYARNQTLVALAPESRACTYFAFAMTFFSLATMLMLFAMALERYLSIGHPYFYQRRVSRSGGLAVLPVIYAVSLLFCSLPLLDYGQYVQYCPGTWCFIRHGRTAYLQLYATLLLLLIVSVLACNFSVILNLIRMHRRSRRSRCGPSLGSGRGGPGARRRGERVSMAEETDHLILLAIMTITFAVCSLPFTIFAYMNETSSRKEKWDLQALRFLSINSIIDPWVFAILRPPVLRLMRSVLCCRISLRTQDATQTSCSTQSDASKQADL
S1P3 antag-1 – antagonists of human S1P3 receptor | hit rate 0.27% among 170,000 | Q99500 | CHO S1P3 NFAT-BLA reporter, FRET fluorescence, antagonist mode | inhibition, % at 4.98 µM;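 active = inhibition above the plate cutoff, the mean inhibition of test wells on that plate plus 3 SD, cut at about 28% in these data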;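 note: cells challenged with S1P at its EC80 of 0.8 µM; blue over green emission ratio from cleaved BLA substrate after 4 h stimulation; 0% = S1P-stimulated wells and 100% = unstimulated DMSO-only wells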
S1P4 antagonist – blocks the human S1P4 receptor. O95977. S1P4-expressing cells, antagonist mode, reporter read-out. inhibition, % at 4.98 µM. hit rate 0.26% among 220,000. AID 1510; in the data active = inhibition above about 29%;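 note: 0% = wells stimulated with agonist and 100% = vehicle wells without agonist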
S1P4 ag – activates the human S1P4 receptor; O95977; S1P4-expressing cell line, agonist reporter assay; activation, % at 4.98 µM; hit rate 0.35% among 220,000; in the data active = activation above about 11%;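 note: 0% = DMSO vehicle and 100% = reference agonist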
PGE2 EP2 inh – blocks the human prostaglandin E2 receptor EP2 | hit rate 0.52% among 260,000 | P43116 | C6 glioma cells expressing human EP2, cAMP TR-FRET; cells stimulated with saturating PGE2 | inhibition, % at 25 µM;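 active = percent inhibition above 40 after rounding to a whole number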;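 note: rat C6 glioma host cells with rolipram phosphodiesterase inhibitor present; the protocol text gives 20 µM as final concentration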
S1P3 antag-2 – human S1P3 receptor antagonism, confirmation; CHO S1P3 NFAT-BLA reporter, FRET, antagonist mode; hit rate 30% among 240; AID 1429; inhibition, % at 4.98 µM; shares compounds with S1P3 antag-1;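 active = inhibition above the hit threshold that was computed for the earlier primary screen, cut at about 30% in these data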;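 note: 0% = S1P-stimulated wells and 100% = unstimulated DMSO-only wells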
Numbers without * were called inactive; . = not tested or not shown; ! = a repeat was not active. Hits are enriched below; roughly 1.9% of the tested compounds scored in any of these assays.

SMILES | EP2 mod | S1P3 antag-1 | S1P4 antagonist | S1P4 ag | PGE2 EP2 inh | others
COc1ccc(N2CCN(c3ncnc4c3[nH]c3ccccc34)CC2)cc1 | -45 | . | -3 | -2 | 54*
C/C(=N/NC(=O)c1cc(-c2ccc(Cl)s2)[nH]n1)c1ccco1 | -46 | 32* | 11 | 1 | 4 | S1P3 antag-2=-18
CCOC(=O)c1cnc(SC)nc1NCCOC | -18 | -8 | -4 | 0 | 5
CC(=O)Nc1ncc(Cc2cccc(Cl)c2)s1 | 24 | 28* | 6 | -2 | 6 | S1P3 antag-2=5
COc1ccc(OC)c(C2NC(=O)C(=O)/C2=C(\O)c2ccc(OC)c(OC)c2)c1 (centres undefined) | -14 | . | . | . | 9
S=C(Nc1ccc(Cl)cc1)NC1CC2CCCC(C1)N2C1CC1 (centres undefined) | -96 | . | -17 | -1 | 48*!
N#Cc1nc(-c2ccccc2Cl)oc1N1CCCCC1 | 63* | . | 8 | 1 | 9
O=C(CN1N=C(c2ccccc2)Cn2c(cc3ccccc32)C1=O)NC1CC1 | -24 | . | . | . | .
CC1(C)Cc2ccccc2-c2nnc(SCc3ccc(F)cc3)n21 | -2 | . | . | . | 9
O=C1C(=O)c2c(C(=O)c3ccccc3)coc2-c2ccccc21 | -33 | . | -5 | 2 | 45*
Cc1ccc(-c2cn3nc(-c4ccccc4)c(-c4ccccc4)nc3n2)cc1 | 10 | 50* | 14 | 0 | 10 | S1P3 antag-2=9
CSc1ccc(/C=C/c2cc(=O)c3ccccc3[nH]2)cc1 | -18 | 30* | -13 | 3 | 4 | S1P3 antag-2=1
CCOC(=O)c1c(CCl)nc2ccccc2c1-c1ccccc1 | 87* | -7 | 10 | -2 | 6
Cc1ccc(S(=O)(=O)Oc2ccccc2/C=N/N=C(N)N)cc1 | -38 | 36* | -7 | -1 | 2 | S1P3 antag-2=-7
CCc1cc2cc(C)cc(C)c2nc1SCC(=O)NCc1ccc2c(c1)OCO2 | 70* | . | . | . | 14
CC1=NN(C(=O)COc2ccc(C)c(C)c2)C(O)(c2ccc(Cl)cc2)C1 (centres undefined) | 21 | 5 | -12 | 0 | 7
COc1ccc2cc(CN(Cc3cccs3)S(=O)(=O)c3ccc4c(c3)OCCO4)c(=O)[nH]c2c1 | -87 | . | . | . | 18
C/C(=N/Nc1ccc([N+](=O)[O-])cc1)c1ccc(C)cc1C | -47 | 33* | 0 | 3 | 7 | S1P3 antag-2=22
CN(C)S(=O)(=O)c1ccc(Nc2ccc(O)c3c2C(=O)c2c([N+](=O)[O-])ccc(O)c2C3=O)cc1 | -34 | . | . | . | 59*
COc1ccc(NC(=O)COC(=O)C2CC(=O)N(c3ccccc3)C2)cc1 (centres undefined) | -40 | . | . | . | 12
C/C=C/C(=O)OCC(=O)Nc1ccc(C)c(S(=O)(=O)N(C)C)c1 | -21 | 14 | -18 | 1 | 4
Cc1ccc(S(=O)(=O)Nc2cccc3ncccc23)cc1 | -20 | -5 | -14 | 1 | 5
CCCCCCCCCn1c2c(c(=N)c3c1CCC3)CCCC2 | -35 | 55* | -15 | 1 | 7 | S1P3 antag-2=41*
O=C(O)CSCCc1ccccn1 | 29 | 56* | -14 | 1 | 10
Cc1nonc1CNCc1ccccc1 | -36 | . | . | . | 11
SMILES | EP2 mod | S1P3 antag-1 | S1P4 antagonist | S1P4 ag | PGE2 EP2 inh | others
CC(C)[C@H](NC(=O)OC(C)(C)C)c1nnc(S(=O)(=O)Cc2c(F)cccc2Cl)o1 | . | -43 | . | . | 8
Cc1nnc(NC(=O)CSc2nnc(Cc3cccn3C)n2-c2cccc(C(F)(F)F)c2)s1 | -5 | 88* | -6 | 0 | 10
Cc1cc(C)c[n+](CC(=O)c2ccc(-c3ccccc3)cc2)c1 | -9 | 4 | -4 | 0 | 6
Cc1[nH]c2ccccc2c1C(=O)C(=O)NCC1CCCO1 (centres undefined) | 7 | 53* | 6 | 1 | 3 | S1P3 antag-2=-12
O=C(Nc1ccc(F)cc1)C(Cc1ccccc1)n1cccc1 (centres undefined) | -18 | 36* | -11 | 1 | 2 | S1P3 antag-2=10
COc1ccc(Cn2cccc(NC(=O)Nc3ccc(F)cc3)c2=O)cc1 | -49 | 0 | -4 | 2 | 7
CCCC(=O)N(Cc1cc2cc(OC)ccc2[nH]c1=O)C(C)(C)C | -20 | . | . | . | 11
COc1ccc(Cn2c(-c3ccccc3)nc3c(c(=O)c4ccccc4n3C)c2=O)cc1 | 24 | -3 | -18 | 2 | 35
CCOc1ccc(-c2nnc(SCC(=O)Nc3cc(C)on3)o2)cc1 | -1 | 33* | -31 | -2 | 5 | S1P3 antag-2=-20
O=C1c2cccc3c(N4CCCCC4)ccc(c23)C(=O)N1c1ccc(O)cc1 | 50 | 1 | -18 | 1 | 9
O=C(CSc1nc(C2CC2)nc2sc3c(c12)CCCC3)N1CCCC1 | -15 | . | . | . | 16
CCCC(=O)Nc1ccc(-c2ccc(NC(=O)CCC)cc2)cc1 | 12 | -1 | -14 | 2 | 1
CC1CC(C)CN(C(=O)CSc2nnc3c4ccccc4nc(C(C)C)n23)C1 (centres undefined) | 22 | . | . | . | 10
CCOC(=O)CS(=O)(=O)c1nc(-c2ccc(F)cc2)cc(C(F)(F)F)n1 | -17 | 10 | 2 | -1 | 31
COc1ccc(CN(CC2CCC(C(=O)O)CC2)C(=S)Nc2ccccc2C)cc1 (centres undefined) | 20 | -5 | -4 | -1 | 2
CCN1C2=C(C(=O)CCC2)C(c2ccc(O)c(Cl)c2)C2=C1CCCC2=O | 15 | . | . | . | 9
COc1ccc(NC(=O)CN2CCC3(CC2)NC(=O)c2ccccc2O3)cc1 | -11 | . | . | . | 10
Oc1ccc(/C=C/c2nc(-c3ccccc3O)n(-c3ccccc3)n2)cc1 | 65* | . | -3 | 1 | 13
CC(C1CC2CCC1C2)n1c(COc2ccccc2F)nnc1SCC(N)=O (centres undefined) | -16 | . | -4 | -2 | 20
Cc1ccc(S(=O)(=O)N2CC(=O)Nc3ccccc32)cc1 | 16 | . | 0 | -2 | 4
Cc1ccc(S(=O)(=O)NCc2ccncc2)c(C)c1C | -29 | 35* | -21 | 0 | 13 | S1P3 antag-2=17
COc1ccc(CCNC(=O)CSc2nc3c(C)cccc3cc2C)cc1OC | 33 | . | . | . | 9
COc1ccc(-n2c(C)cc(/C=N/Nc3nnc(C)n3N)c2C)cc1 | -9 | 31* | 26 | -3 | 8 | S1P3 antag-2=-14
CCn1c(C)[n+](CC)c2ccc(NS(=O)(=O)c3ccc(C)cc3)cc21 | -1 | . | . | . | 11
O=C(c1ccco1)N1N=C(C2CCCCC2)CC1(O)C(F)(F)F (centres undefined) | 40 | -20 | 4 | 2 | 3
SMILES | EP2 mod | S1P3 antag-1 | S1P4 antagonist | S1P4 ag | PGE2 EP2 inh | others
COc1cccc(OC)c1C(=O)Nc1nc2cc3c(cc2s1)OCO3 | -11 | 33* | -2 | -1 | 3 | S1P3 antag-2=-2
COc1ccc(N2CC(C(=O)Nc3cc(C(F)(F)F)ccc3Cl)CC2=O)cc1 (centres undefined) | -40 | . | . | . | 5
O=C(COC(=O)c1cnc(Cl)c(Cl)c1)NCCC1=CCCCC1 | 9 | 33* | -9 | 1 | 12 | S1P3 antag-2=-17
CCCC(=O)Nc1ccc(Nc2ccccc2)cc1 | -39 | 101* | -3 | 1 | 10 | S1P3 antag-2=-7
COc1ccccc1OCCSc1nnc(-c2ccco2)n1C | 1 | . | . | . | 10
Cc1nn2c(NC(C)C)c3c(nc2c1-c1ccccc1)CCC3 | -27 | 4 | 0 | 1 | 7
Nc1ccc2nc3c(=O)n(C4CCCCC4)c(=O)[nH]c3nc2c1 | 0 | 30* | 26 | -2 | 6 | S1P3 antag-2=13
CC(C)(C)C(=O)Cn1ncc(N2CCCC2)c(Br)c1=O | 8 | . | -12 | 0 | 10
